Screening results as filed in PubChem.
An excerpt weighted towards active compounds, which were near 0.47% of everything screened.
KOR antag MB: OPRK1 (human) antagonism, Maybridge screen | P41145 | OPRK1 cells, antagonist mode, fluorescence readout | inhibition, % at 9 µM | 16,000 tested, 0.4% active; in the data active = inhibition above about 50%
TLR4 MyD88 blk: inhibitors of human TLR4-MyD88 binding; Cell-based TLR4-MyD88 binding inhibition assay; inhibition, % at 10 µM; 16,000 tested, 0.06% active; AID 811; in the data active = inhibition above about 45%
Target sequence (O00206 whole entry, looked up): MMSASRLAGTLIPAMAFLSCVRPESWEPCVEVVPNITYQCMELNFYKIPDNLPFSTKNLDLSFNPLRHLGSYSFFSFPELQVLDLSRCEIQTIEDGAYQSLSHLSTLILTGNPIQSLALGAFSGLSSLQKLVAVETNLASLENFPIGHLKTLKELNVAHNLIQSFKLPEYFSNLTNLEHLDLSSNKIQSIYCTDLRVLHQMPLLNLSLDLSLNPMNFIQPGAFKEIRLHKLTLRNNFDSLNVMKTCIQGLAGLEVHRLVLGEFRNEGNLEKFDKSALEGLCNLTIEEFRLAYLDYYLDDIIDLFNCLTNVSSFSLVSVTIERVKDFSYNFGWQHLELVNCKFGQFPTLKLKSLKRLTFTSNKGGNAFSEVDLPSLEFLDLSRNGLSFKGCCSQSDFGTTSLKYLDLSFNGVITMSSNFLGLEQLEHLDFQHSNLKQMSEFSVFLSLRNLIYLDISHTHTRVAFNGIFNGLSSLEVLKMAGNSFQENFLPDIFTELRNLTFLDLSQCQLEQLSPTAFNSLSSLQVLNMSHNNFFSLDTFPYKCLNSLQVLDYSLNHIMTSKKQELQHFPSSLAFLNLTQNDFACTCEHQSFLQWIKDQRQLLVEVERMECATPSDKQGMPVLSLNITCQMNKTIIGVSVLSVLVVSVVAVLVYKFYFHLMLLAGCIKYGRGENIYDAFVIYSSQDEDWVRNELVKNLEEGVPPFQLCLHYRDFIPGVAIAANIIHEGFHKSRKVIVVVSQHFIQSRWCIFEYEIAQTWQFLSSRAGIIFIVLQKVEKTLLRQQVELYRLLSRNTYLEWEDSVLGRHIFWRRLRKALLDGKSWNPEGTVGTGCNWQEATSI
Active calls of the source: *.

`O=C(O)c1ccccc1C(=O)NCc1ccccc1OC(F)(F)F` gave KOR antag MB -4 and TLR4 MyD88 blk -4.
`S=C(NNc1c(Cl)cncc1Cl)Nc1ccc(Cl)cc1Cl` gave KOR antag MB 62* and TLR4 MyD88 blk -6.
Screening OCCCNNC(=S)Nc1ccc(Cl)cc1Cl returned KOR antag MB 24 and TLR4 MyD88 blk 2.
For CC(=O)Nc1ccc(NC(=O)c2ccc(C(F)(F)F)nc2C)cn1 the results were KOR antag MB -11 and TLR4 MyD88 blk -3.
For Cc1noc(/C=C/c2ccco2)c1[N+](=O)[O-] the results were KOR antag MB 17 and TLR4 MyD88 blk 0.
O=C1c2cccc([N+](=O)[O-])c2C(=O)N1c1ccc(OC(F)(F)F)cc1 was read as KOR antag MB 10 and TLR4 MyD88 blk 0.
Screening Cc1csc2c(Sc3ccccc3NC(=O)CN3CC(C)OC(C)C3)ncnc12 (stereo not drawn) returned KOR antag MB -20 and TLR4 MyD88 blk -4.
O=[N+]([O-])c1ccc(N/N=C/c2ccc(-c3cccs3)s2)nc1 was read as KOR antag MB 79* and TLR4 MyD88 blk 17.
`O=[N+]([O-])/C=C/c1c(-c2ccc3ccccc3c2)[nH]c2ccccc12` gave KOR antag MB -2 and TLR4 MyD88 blk -3.
`O=[N+]([O-])c1ccc(C2=NN(c3ccccc3)C(c3ccco3)C2)cc1` (stereo not drawn) gave KOR antag MB 87* and TLR4 MyD88 blk 70*.
Screening NC(=S)c1ccc2nonc2c1 returned KOR antag MB 0 and TLR4 MyD88 blk -3.
O=c1[nH]nc(-c2cccs2)cc1CC1CCCCC1 was read as KOR antag MB -4 and TLR4 MyD88 blk 7.
`O=C1CCC2=C(CCCC2)N1c1ccccc1` gave KOR antag MB 8 and TLR4 MyD88 blk 45*.
For Oc1c(Cl)cc(Cl)cc1C1Nc2cc(Cl)c(C(F)(F)F)cc2N1 (stereo not drawn) the results were KOR antag MB 57* and TLR4 MyD88 blk -10.
Screening O=[N+]([O-])c1ccc(-c2ccc(/C=N/NC(=S)NCC3CCCO3)o2)cc1 (stereo not drawn) returned KOR antag MB 31 and TLR4 MyD88 blk 50*.
Screening CCOC(=O)c1sc2nc(SCc3ccccc3)nc(-c3ccccc3)c2c1N returned KOR antag MB -17 and TLR4 MyD88 blk 6.
Screening CCOC(=O)N1CCc2c(sc(NC(=O)CSc3nnc(-c4ccco4)o3)c2C#N)C1 returned KOR antag MB 1 and TLR4 MyD88 blk -5.
Screening O=C(NCc1ccc(C(F)(F)F)cc1)c1cc(Cl)cc(Cl)c1 returned KOR antag MB -33 and TLR4 MyD88 blk 3.
For Cc1onc(-c2c(F)cccc2Cl)c1-c1nc(-c2ccc(OS(=O)(=O)N(C)C)cc2)no1 the results were KOR antag MB 8 and TLR4 MyD88 blk -6.
`O=C(Cc1nn[nH]n1)Nc1ccc(F)c(Cl)c1` gave KOR antag MB -19 and TLR4 MyD88 blk 3.
C=CCNC(=S)NNC(=O)c1oc2nc(-c3ccc(Cl)cc3)cc(-c3ccccc3)c2c1N was read as KOR antag MB 66* and TLR4 MyD88 blk -6.
For CCOC(=O)Cn1cc(C(=O)OCC)c(C(F)(F)F)n1 the results were KOR antag MB 13 and TLR4 MyD88 blk 0.
For Cn1c(SCC(=O)Nc2ccccc2)nnc1C1COc2ccccc2O1 (stereo not drawn) the results were KOR antag MB -14 and TLR4 MyD88 blk -4.
Screening COc1cc(C=NCCCN=Cc2cc(OC)c(OC)c(OC)c2)cc(OC)c1OC returned KOR antag MB 14 and TLR4 MyD88 blk 3.
S=C(NCC1CCCO1)N/N=C/c1ccc(Cl)cc1 (stereo not drawn) was read as KOR antag MB -19 and TLR4 MyD88 blk -4.
For CSc1cccc(NC(=S)NCc2ccc(C#N)cc2)c1 the results were KOR antag MB -6 and TLR4 MyD88 blk 0.
Screening Cc1c(NS(=O)(=O)c2ccc(-c3ccon3)s2)c(=O)n(-c2ccccc2)n1C returned KOR antag MB 2 and TLR4 MyD88 blk 1.
`CC1=C(C#N)C(c2ccc([N+](=O)[O-])cc2[N+](=O)[O-])C(C#N)=C(C)N1` gave KOR antag MB -17 and TLR4 MyD88 blk -6.
Screening COc1ccccc1CNS(=O)(=O)c1cccc2cccnc12 returned KOR antag MB -19 and TLR4 MyD88 blk -1.
`N/C(CSc1ncccc1C(F)(F)F)=N\OC(=O)Nc1cccc(Cl)c1` gave KOR antag MB 1 and TLR4 MyD88 blk 2.
`CCOC(=O)C1CCN(Cc2cccc(NC(=O)c3cc(C)on3)c2)CC1` gave KOR antag MB 21.
For COc1ccc(NC(=O)c2cc(Cl)cc(Cl)c2)c([N+](=O)[O-])c1 the results were KOR antag MB 24 and TLR4 MyD88 blk 13.
COC(=O)c1cnc(Sc2nnc(C(F)(F)F)n2C)c([N+](=O)[O-])c1 was read as KOR antag MB 21 and TLR4 MyD88 blk -7.
`N#C/C(=C\c1ccc[nH]1)c1nn(-c2ccccc2)c(-n2cccc2)c1C#N` gave KOR antag MB -9 and TLR4 MyD88 blk -13.
`Cc1ccc(C)n1-c1cccc([N+](=O)[O-])c1` gave KOR antag MB -8 and TLR4 MyD88 blk 1.
`O=C(O)C(F)(F)C(F)(F)C(=O)NCc1cccc(Cl)c1` gave KOR antag MB 50* and TLR4 MyD88 blk -3.
For Nc1c(C(=O)c2ccccc2)sc2nsc(SCCN3CCCC3)c12 the results were KOR antag MB 76* and TLR4 MyD88 blk 14.
Screening O=[N+]([O-])c1ccc(Sc2nc3ccccc3[nH]2)c(Cl)c1 returned KOR antag MB 11 and TLR4 MyD88 blk 3.
Screening C/C(=N\OC(=O)NC(=O)c1ccccc1F)c1ccc(F)c(F)c1 returned KOR antag MB 9 and TLR4 MyD88 blk -2.
For CC(=O)Nc1ccc(NC(=O)Nc2ccccc2)cc1 the results were KOR antag MB 0 and TLR4 MyD88 blk -2.
`O=S(=O)(NCc1nc(-c2ccc(C(F)(F)F)cc2)no1)c1cccc(C(F)(F)F)c1` gave KOR antag MB 11 and TLR4 MyD88 blk -1.
Screening Clc1ccc(-c2ccon2)c(Cl)c1 returned KOR antag MB -2 and TLR4 MyD88 blk 4.
For N#CCCN(CC1CCCO1)C(=S)NC1CC2C=CC1C2 (stereo not drawn) the results were KOR antag MB 16 and TLR4 MyD88 blk 6.
C=CCNC(=S)NNC(=O)CSc1ccccc1[N+](=O)[O-] was read as KOR antag MB -25 and TLR4 MyD88 blk 0.
For N#Cc1cccnc1NNC(=O)COCC(=O)O the results were KOR antag MB 83* and TLR4 MyD88 blk 3.
Screening COC(=O)[C@@H]1[C@H](C(=O)OC)C2(OC(c3ccccc3)=CC2=O)C12OC(c1ccccc1)=CC2=O (stereo partly drawn) returned KOR antag MB -21 and TLR4 MyD88 blk -20.
`CN(C)c1cc(NC(=O)Nc2ccccc2)c2ccccc2n1` gave KOR antag MB 57* and TLR4 MyD88 blk 0.
Screening O=C(O)c1ccccc1C(=O)NCCNc1ccc(C(F)(F)F)cn1 returned KOR antag MB 1 and TLR4 MyD88 blk 8.
For CC1COC(c2cccc([N+](=O)[O-])c2)N1 (stereo not drawn) the results were KOR antag MB 56* and TLR4 MyD88 blk 0.
O=C1CCC(=O)N1CCSCc1cccc(C(F)(F)F)c1 was read as KOR antag MB -1 and TLR4 MyD88 blk 17.
Screening N#CC(C#N)=C(C#N)c1ccco1 returned KOR antag MB -1.
Screening Cn1c(-c2ncc(C(F)(F)F)cc2Cl)n[nH]c1=S returned KOR antag MB 15 and TLR4 MyD88 blk -5.
Screening O=[N+]([O-])c1ccc(-c2ccc(/C=N/Nc3ccccc3)o2)cc1 returned KOR antag MB 81* and TLR4 MyD88 blk 41.
